Source: PubChem BioAssay (NCATS)
Inconclusive results are not listed. Where a call stands in place of a potency, no number is given. Active and inactive are the calls of the source. Unless noted, calls come from the whole dose curve; as a rule, active = well fitted curve in the direction sought with a large enough effect; inconclusive = small, poorly fitted or top-dose-only effect, or another doubt; inactive = no such curve, though single readings can be large; an effect the other way counts as inactive or inconclusive.

What was measured:
[1] = Primary qHTS for small molecule stabilizers of the endoplasmic reticulum resident proteome: Secreted ER Calcium Modulated Protein (SERCaMP) assay (AID 1508630)
Summary of the method: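 GLuc-SERCaMP-expressing SH-SY5Y cells, pretreated 16 h with compound, are challenged with thapsigargin to empty ER calcium stores; after 4 h, coelenterazine is added directly to the medium and luminescence is imaged.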

[2] = Primary qHTS for inhibitors of nuclear receptor binding SET domain protein 2 (NSD2) in an isogenic RCH-ACV NSD2 p.E1099K mutant (9B) (AID 1645876); note: nearly all actives have a fitted effect of over 70% in size; note: potency is the fitted concentration of half-maximal effect
[3] = Primary qHTS for inhibitors of nuclear receptor binding SET domain protein 2 (NSD2) in an RCH-ACV wild type WT cells (2C) (AID 1645877); note: nearly all actives have a fitted effect of over 70% in size; note: potency is the fitted concentration of half-maximal effect
[4] = target: Cytochrome P450 2C9 (Homo sapiens) (UniProt P11712); assay: Cytochrome P450 family 2 subfamily C member 9 (CYP2C9) small molecule antagonists: luciferase biochemical (cell-free) qHTS assay (AID 1645842; active = well fitted curve in the direction sought with a large enough effect in the repeat runs; an effect the other way counts as inactive or inconclusive; note: potency is the fitted concentration of half-maximal effect; nearly all actives have a fitted effect of over 55% in size)
Cytochrome P450 2C9 (Homo sapiens), sequence (P11712 whole entry, looked up): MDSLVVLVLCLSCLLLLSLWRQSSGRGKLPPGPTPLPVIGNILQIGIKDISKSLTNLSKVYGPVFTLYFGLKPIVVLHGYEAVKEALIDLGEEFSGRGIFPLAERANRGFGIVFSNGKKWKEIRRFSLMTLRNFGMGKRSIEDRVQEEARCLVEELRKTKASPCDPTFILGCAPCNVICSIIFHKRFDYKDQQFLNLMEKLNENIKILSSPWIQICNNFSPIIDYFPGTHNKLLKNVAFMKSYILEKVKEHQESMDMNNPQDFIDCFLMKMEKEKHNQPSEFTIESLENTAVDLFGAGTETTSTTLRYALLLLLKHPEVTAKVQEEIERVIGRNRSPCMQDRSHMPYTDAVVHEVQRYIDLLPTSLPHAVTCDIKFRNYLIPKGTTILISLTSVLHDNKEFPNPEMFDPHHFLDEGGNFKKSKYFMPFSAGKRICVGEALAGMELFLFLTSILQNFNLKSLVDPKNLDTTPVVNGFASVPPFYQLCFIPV
Summary of the method: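 Luminescence, after 20 min with luciferin detection reagent, reflected CYP2C9 turnover during a 1 h NADPH-driven reaction at 37C. Enzyme-substrate mix contained 0.4% bovine serum albumin and was preincubated with compound 10 min at room temperature.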

Row | SMILES | Potency [1] | Potency [2] | Potency [3] | Potency [4]
1 | O=C(O)c1nc(=O)[nH]c(=O)[nH]1 | inactive | inactive |  | 
2 | CN(C)CC[C@H](CSc1ccccc1)Nc1ccc(S(=O)(=O)NC(=O)c2ccc(N3CCN(Cc4ccccc4-c4ccc(Cl)cc4)CC3)cc2)cc1[N+](=O)[O-] | inactive | 4.17 µM (active) | 2.63 µM (active) | 
3 | C#CCN(C)CC1=Cc2ccccc2Oc2ccccc21 | inactive | inactive |  | 
4 | CC(C)(F)C[C@H](N[C@@H](c1ccc(-c2ccc(S(C)(=O)=O)cc2)cc1)C(F)(F)F)C(=O)NC1(C#N)CC1 | inactive | inactive |  | 
5 | CC(C)[C@H](O)C(=O)N[C@@H](C)C(=O)N[C@@H]1C(=O)N(C)CCc2ccccc21 | inactive | inactive |  | 
6 | Cc1ccccc1C(C(=O)NC1CCCCC1)N(C(=O)CNc1ccc(C#N)cc1)c1cccc(F)c1 (stereo not drawn) | inactive | inactive | inactive | 1.34 µM (active)
7 | Cc1ccc(C2=Nc3ccc(Cl)cc3OC2)cc1 | inactive | inactive |  | 
8 | O=C(O)CCC=CCC[C@@H]1[C@H](N2CCCCC2)[C@@H](O)C[C@@H]1OCc1ccc(-c2ccccc2)cc1 | inactive | inactive |  | 
9 | CC1CNc2c(cccc2S(=O)(=O)N[C@@H](CCCN=C(N)N)C(=O)N2CC[C@@H](C)C[C@@H]2C(=O)O)C1 (stereo partly drawn) | inactive | inactive | inactive | 
10 | COc1c(C)cnc(Cn2cnc3c(Cl)nc(N)nc32)c1C | inactive | 0.235 µM (active) |  | 
11 | O=C(Nc1cccc(C(F)(F)F)c1)Nc1cc(S(=O)(=O)NC2CC2)ccc1-c1ccsc1 | inactive | 23.5 µM (active) | 23 µM (active) | 3.38 µM (active)
